Consider one sequence from PMC7862700, “An all-to-all approach to the identification of sequence-specific readers for epigenetic DNA modifications on cytosine”.

Assay in all cases: DAPPL (digital affinity profiling via proximity ligation, sequencing); 10 mM Tris-HCl pH 7.5, 50 mM NaCl, 1 mM DTT, 4% glycerol, room temperature, 30 min; GST-TFs on glutathione beads, 16-mer random dsDNA library, 0.1% formaldehyde crosslink after washing; high values mean tight binding
In one assay the target is T1, FEV (Homo sapiens, UniProt Q99581 1-238).
T1 sequence: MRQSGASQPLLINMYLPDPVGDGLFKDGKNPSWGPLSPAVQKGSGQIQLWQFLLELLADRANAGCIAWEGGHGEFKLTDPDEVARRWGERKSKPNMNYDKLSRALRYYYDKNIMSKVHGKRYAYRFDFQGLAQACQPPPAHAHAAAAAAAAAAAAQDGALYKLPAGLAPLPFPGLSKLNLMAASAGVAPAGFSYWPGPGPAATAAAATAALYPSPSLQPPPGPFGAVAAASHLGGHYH
The note with it: protein: recombinant; tags: N-terminal GST; dsDNA, one strand shown. The method in brief:
(§1)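 Each value of binding signal is a hexamer's read frequency for a factor divided by the same hexamer's frequency in the tag-only sample. Barcoded, bead-captured GST fusions of human transcription factors made in yeast were pooled with that sample and incubated with 200 nmole of a random double-stranded 16-mer DNA library in Tris/NaCl/DTT/glycerol buffer at room temperature for 30 min. Washing, 0.1% formaldehyde crosslinking, proximity ligation, PCR and Illumina NextSeq500 sequencing followed.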

The target in another assay is ETV5 (Homo sapiens, UniProt P41161 1-510). The note with it: protein: recombinant; tags: N-terminal GST; dsDNA, one strand shown. The method in brief: as §1
Sequence of ETV5 (P41161 whole entry): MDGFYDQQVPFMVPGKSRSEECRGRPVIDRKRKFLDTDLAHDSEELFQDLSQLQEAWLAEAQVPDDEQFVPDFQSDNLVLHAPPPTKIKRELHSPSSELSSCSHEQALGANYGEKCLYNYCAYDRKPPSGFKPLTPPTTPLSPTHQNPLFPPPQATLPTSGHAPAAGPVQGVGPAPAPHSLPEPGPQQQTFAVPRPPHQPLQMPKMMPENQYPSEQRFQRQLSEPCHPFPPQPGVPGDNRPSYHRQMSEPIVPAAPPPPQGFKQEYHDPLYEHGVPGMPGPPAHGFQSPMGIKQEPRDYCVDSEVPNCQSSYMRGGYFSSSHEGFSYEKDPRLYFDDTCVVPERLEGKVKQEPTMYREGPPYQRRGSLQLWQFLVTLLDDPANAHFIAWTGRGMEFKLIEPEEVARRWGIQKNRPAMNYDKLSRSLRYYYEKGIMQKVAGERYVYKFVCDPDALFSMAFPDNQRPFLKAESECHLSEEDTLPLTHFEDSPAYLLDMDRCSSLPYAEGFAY
In another assay the target is HSF1 (Homo sapiens, UniProt Q00613 1-529). To be noted: protein: recombinant; tags: N-terminal GST; chain copies: 3; dsDNA, one strand shown. The method in brief:
as §1

For another assay, the target named is T2, SPIC (Homo sapiens, UniProt Q8N5J4 1-248).
T2 sequence: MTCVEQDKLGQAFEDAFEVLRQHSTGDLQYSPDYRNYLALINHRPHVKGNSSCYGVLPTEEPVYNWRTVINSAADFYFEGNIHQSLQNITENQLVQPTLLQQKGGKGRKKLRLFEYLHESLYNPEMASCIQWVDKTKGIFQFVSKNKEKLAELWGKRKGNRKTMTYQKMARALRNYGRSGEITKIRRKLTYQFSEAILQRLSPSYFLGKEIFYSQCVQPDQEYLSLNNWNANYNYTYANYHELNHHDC
To be noted: protein: recombinant; tags: N-terminal GST; dsDNA, one strand shown. The method in brief: as §1

Another assay concerns the target ELF4 (Homo sapiens, UniProt Q99607 1-663). The note with it: protein: recombinant; tags: N-terminal GST; dsDNA, one strand shown. The method in brief: as §1
Another assay addresses T3, ELK4 (Homo sapiens, UniProt P28324-2 1-405).
T3 sequence: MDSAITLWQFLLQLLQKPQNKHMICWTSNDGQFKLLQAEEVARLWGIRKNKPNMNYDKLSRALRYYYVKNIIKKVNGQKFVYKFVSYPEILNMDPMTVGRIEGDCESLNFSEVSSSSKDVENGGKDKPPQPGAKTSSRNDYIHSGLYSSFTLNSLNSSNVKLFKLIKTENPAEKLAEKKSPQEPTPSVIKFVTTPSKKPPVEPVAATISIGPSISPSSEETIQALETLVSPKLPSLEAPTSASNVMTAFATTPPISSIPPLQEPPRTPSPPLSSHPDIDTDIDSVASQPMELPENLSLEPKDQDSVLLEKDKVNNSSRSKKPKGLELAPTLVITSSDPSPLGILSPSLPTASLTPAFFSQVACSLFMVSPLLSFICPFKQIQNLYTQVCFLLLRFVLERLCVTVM
To be noted: protein: recombinant; tags: N-terminal GST; dsDNA, one strand shown. The method in brief: as §1

Another assay concerns the target T4, ETV2 (Homo sapiens, UniProt O00321 1-342).
T4 sequence: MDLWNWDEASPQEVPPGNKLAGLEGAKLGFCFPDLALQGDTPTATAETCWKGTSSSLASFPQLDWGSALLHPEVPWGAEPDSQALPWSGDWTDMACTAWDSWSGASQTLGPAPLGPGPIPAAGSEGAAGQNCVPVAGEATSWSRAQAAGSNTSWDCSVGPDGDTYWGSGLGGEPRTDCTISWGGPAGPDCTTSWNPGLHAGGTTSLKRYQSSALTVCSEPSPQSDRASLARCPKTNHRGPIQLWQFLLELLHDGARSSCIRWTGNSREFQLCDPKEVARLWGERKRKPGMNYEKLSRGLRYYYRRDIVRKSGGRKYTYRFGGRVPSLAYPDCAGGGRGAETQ
To be noted: protein: recombinant; tags: N-terminal GST; dsDNA, one strand shown. The method in brief:
as §1

Another assay concerns the target T5, ELF3 (Homo sapiens, UniProt P78545 1-371).
T5 sequence: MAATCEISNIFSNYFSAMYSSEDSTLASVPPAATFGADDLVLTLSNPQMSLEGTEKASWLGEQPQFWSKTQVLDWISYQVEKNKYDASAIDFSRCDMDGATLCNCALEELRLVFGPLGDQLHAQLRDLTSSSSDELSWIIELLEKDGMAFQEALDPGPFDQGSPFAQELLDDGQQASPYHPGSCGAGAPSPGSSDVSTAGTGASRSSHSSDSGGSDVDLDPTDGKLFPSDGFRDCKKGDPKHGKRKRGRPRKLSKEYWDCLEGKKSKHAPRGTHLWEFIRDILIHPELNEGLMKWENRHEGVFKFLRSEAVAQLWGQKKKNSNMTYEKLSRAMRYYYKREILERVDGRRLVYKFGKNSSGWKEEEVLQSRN
The note with it: protein: recombinant; tags: N-terminal GST; dsDNA, one strand shown. The method in brief:
as §1

The next assay addresses CRX (Homo sapiens, UniProt O43186 1-299). The note with it: protein: recombinant; tags: N-terminal GST; dsDNA, one strand shown. The method in brief: as §1
Another assay deals with ETV1 (Homo sapiens, UniProt P50549 1-477). The note with it: protein: recombinant; tags: N-terminal GST; dsDNA, one strand shown. The method in brief: as §1
Sequence of ETV1 (P50549 whole entry): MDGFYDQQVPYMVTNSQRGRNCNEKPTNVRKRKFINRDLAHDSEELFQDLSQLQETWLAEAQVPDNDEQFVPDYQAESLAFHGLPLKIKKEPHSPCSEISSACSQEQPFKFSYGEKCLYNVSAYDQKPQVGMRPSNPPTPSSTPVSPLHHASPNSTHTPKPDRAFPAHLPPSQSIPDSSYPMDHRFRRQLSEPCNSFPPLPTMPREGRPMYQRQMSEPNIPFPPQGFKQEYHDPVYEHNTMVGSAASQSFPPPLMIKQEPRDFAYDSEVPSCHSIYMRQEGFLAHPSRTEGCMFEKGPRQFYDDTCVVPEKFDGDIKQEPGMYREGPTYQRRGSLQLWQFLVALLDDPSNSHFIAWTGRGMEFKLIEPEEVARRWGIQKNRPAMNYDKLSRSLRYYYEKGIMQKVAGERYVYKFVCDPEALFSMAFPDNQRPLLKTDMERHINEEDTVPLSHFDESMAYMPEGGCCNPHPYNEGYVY
The target in a further assay is T6, ERF (Homo sapiens, UniProt P50548 1-548).
T6 sequence: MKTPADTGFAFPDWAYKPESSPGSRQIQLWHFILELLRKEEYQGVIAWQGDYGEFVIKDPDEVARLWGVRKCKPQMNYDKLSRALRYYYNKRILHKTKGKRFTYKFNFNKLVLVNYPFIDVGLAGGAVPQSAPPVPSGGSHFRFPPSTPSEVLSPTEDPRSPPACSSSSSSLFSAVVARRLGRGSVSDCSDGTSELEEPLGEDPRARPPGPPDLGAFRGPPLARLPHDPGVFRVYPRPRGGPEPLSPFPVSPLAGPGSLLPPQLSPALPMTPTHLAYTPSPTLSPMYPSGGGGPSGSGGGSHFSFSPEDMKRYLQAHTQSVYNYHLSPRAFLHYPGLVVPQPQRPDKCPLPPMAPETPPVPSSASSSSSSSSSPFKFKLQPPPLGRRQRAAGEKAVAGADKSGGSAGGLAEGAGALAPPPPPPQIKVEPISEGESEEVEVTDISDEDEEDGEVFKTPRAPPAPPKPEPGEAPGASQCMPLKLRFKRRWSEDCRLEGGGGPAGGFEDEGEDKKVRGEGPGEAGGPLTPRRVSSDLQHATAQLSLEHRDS
The note with it: protein: recombinant; tags: N-terminal GST; dsDNA, one strand shown. The method in brief:
as §1

The target in the next assay is T7, ETV3L (Homo sapiens, UniProt Q6ZN32 1-361).
T7 sequence: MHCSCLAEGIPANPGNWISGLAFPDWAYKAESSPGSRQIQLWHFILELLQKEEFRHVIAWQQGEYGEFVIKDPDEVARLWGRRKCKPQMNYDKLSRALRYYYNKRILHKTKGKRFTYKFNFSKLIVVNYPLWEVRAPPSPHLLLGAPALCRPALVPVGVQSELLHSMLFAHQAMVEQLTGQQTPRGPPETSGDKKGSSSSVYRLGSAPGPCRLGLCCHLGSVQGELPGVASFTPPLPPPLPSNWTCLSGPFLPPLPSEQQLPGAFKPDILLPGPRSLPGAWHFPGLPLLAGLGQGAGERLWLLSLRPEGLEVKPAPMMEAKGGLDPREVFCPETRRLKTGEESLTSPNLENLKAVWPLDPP
The note with it: protein: recombinant; tags: N-terminal GST; dsDNA, one strand shown. The method in brief:
as §1

In the next assay the target is T8, ETS2 (Homo sapiens, UniProt P15036 1-469).
T8 sequence: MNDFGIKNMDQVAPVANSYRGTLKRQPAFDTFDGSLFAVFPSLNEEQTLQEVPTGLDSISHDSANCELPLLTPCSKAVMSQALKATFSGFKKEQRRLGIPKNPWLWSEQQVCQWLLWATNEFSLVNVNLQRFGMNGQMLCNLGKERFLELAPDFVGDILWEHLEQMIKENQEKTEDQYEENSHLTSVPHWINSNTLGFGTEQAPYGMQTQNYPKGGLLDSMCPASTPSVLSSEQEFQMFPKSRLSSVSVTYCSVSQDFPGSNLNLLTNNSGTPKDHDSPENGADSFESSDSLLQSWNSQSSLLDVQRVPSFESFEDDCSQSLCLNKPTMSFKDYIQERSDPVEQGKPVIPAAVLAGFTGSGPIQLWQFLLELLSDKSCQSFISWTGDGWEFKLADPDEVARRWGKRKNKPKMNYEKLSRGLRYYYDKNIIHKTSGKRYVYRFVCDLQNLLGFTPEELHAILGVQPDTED
To be noted: protein: recombinant; tags: N-terminal GST; dsDNA, one strand shown. The method in brief: as §1

In another assay the target is T9, SPDEF (Homo sapiens, UniProt O95238 1-335).
T9 sequence: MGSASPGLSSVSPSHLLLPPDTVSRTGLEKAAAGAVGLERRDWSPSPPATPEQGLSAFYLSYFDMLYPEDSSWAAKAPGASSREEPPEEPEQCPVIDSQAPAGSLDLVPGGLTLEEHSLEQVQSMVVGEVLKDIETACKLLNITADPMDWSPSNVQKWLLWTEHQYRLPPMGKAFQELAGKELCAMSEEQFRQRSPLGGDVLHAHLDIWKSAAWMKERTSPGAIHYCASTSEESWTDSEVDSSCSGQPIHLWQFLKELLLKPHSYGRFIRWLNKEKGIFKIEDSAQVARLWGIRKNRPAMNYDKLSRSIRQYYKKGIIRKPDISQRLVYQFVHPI
To be noted: protein: recombinant; tags: N-terminal GST; dsDNA, one strand shown. The method in brief: as §1

Another assay deals with T10, ETV7 (Homo sapiens, UniProt Q9Y603 1-341).
T10 sequence: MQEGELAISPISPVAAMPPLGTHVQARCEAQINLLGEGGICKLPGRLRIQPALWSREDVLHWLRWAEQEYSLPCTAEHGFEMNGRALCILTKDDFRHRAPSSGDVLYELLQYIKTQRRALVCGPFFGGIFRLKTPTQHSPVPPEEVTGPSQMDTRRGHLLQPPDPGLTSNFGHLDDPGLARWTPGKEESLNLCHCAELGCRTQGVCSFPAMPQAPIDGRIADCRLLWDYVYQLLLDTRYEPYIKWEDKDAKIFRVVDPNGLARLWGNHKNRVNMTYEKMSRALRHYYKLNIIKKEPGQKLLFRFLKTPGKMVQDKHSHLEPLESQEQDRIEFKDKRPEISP
The note with it: protein: recombinant; tags: N-terminal GST; dsDNA, one strand shown. The method in brief: as §1

The next assay has as its target T11, ELF5 (Homo sapiens, UniProt Q9UKW6-2 1-255).
T11 sequence: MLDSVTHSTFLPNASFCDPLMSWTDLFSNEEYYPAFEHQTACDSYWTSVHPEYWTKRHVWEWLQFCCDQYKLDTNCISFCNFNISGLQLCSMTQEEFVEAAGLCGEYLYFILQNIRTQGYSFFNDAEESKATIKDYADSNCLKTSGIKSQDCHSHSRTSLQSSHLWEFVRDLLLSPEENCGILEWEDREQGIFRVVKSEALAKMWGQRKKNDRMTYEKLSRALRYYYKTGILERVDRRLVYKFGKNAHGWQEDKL
To be noted: protein: recombinant; tags: N-terminal GST; dsDNA, one strand shown. The method in brief: as §1

The next assay deals with T12, ETV3 (Homo sapiens, UniProt P41162-2 1-143).
T12 sequence: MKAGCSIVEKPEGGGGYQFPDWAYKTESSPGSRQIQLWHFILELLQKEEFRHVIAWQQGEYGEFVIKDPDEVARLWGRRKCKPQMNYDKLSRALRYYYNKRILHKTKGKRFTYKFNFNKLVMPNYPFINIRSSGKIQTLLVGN
To be noted: protein: recombinant; tags: N-terminal GST; dsDNA, one strand shown. The method in brief:
as §1

The next assay has as its target ETV6 (Homo sapiens, UniProt P41212 1-452). To be noted: protein: recombinant; tags: N-terminal GST; dsDNA, one strand shown. The method in brief: as §1

Sequence of CRX (O43186 whole entry): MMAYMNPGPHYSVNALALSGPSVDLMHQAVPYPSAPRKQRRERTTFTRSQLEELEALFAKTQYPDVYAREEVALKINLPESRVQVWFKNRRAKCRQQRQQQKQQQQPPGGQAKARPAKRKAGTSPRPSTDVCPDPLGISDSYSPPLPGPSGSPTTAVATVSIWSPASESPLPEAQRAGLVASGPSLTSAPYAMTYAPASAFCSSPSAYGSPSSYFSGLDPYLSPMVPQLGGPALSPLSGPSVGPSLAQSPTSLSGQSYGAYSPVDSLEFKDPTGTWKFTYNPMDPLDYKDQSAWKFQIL
Sequence of HSF1 (Q00613 whole entry): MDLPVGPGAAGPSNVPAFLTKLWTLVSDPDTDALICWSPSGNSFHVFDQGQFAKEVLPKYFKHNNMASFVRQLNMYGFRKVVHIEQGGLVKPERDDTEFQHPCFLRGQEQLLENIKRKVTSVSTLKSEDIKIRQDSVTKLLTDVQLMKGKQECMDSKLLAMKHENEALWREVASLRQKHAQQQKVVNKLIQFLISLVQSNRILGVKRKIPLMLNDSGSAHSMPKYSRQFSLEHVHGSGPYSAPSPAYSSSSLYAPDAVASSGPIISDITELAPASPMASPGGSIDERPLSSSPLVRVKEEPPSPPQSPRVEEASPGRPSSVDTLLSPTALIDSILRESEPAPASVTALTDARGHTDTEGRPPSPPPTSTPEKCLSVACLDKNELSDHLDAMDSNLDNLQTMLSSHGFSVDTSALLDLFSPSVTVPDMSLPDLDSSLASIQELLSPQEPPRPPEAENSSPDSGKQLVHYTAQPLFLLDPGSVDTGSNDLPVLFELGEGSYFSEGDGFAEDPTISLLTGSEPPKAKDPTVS
Sequence of ETV6 (P41212 whole entry): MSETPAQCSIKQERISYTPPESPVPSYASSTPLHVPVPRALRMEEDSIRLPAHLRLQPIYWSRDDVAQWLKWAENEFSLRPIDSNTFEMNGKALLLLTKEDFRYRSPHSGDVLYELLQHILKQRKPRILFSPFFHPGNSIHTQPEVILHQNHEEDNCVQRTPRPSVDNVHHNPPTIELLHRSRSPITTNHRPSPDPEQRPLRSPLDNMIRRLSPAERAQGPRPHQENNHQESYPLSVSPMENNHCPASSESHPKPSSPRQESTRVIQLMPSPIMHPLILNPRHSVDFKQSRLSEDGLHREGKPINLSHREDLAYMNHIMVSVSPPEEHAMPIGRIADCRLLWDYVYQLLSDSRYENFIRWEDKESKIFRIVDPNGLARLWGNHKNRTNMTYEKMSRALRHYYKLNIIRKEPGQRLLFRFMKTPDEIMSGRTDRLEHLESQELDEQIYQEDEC
Sequence of ELF4 (Q99607 whole entry): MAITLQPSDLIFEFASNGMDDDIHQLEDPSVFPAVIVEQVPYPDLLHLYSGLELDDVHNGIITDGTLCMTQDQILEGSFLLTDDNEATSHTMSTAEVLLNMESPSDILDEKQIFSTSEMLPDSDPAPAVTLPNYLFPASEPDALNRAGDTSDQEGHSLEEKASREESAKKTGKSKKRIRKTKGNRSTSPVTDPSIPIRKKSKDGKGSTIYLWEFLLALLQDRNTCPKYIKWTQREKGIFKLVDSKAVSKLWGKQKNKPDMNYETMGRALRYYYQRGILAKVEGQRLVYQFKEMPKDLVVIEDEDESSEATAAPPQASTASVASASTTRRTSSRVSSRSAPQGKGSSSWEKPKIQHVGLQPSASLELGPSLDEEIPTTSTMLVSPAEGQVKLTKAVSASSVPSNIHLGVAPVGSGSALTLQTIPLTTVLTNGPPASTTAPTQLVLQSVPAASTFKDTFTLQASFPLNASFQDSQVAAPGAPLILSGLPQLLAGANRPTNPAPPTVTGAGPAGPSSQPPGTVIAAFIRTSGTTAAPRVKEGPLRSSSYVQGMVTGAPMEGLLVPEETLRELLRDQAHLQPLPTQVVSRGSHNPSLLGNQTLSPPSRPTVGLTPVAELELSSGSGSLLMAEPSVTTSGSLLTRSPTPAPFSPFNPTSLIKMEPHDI

Turning to CCACTA, the binding signal in the assay with FEV was 1.08 fold enrichment (6-mer frequency, TF over GST control); in the assay with ETV5, 1.12 fold enrichment (6-mer frequency, TF over GST control); with HSF1 it was 1.08 fold enrichment (6-mer frequency, TF over GST control); with SPIC, 1.11 fold enrichment (6-mer frequency, TF over GST control); in the assay with ELF4, 1.11 fold enrichment (6-mer frequency, TF over GST control); in the assay with ELK4 it was 1.06 fold enrichment (6-mer frequency, TF over GST control). Further, the binding signal in the assay with ETV2 was 1.14 fold enrichment (6-mer frequency, TF over GST control); with ELF3, 1.1 fold enrichment (6-mer frequency, TF over GST control); in the assay with CRX, 1.12 fold enrichment (6-mer frequency, TF over GST control); with ETV1 it was 1.03 fold enrichment (6-mer frequency, TF over GST control); with ERF it was 1.11 fold enrichment (6-mer frequency, TF over GST control); in the assay with ETV3L it was 1.13 fold enrichment (6-mer frequency, TF over GST control). Also, the binding signal with ETS2 is 1.14 fold enrichment (6-mer frequency, TF over GST control); with SPDEF, 1.09 fold enrichment (6-mer frequency, TF over GST control); with ETV7 it was 1.04 fold enrichment (6-mer frequency, TF over GST control); with ELF5, 1.06 fold enrichment (6-mer frequency, TF over GST control); with ETV3, 1.03 fold enrichment (6-mer frequency, TF over GST control); in the assay with ETV6, 1.07 fold enrichment (6-mer frequency, TF over GST control).
